Experimental findings from PubChem BioAssay (NCI) are described below.

This is part of a sample that, as a whole, favours compounds with a hit. Of some 83,000 tested, about 20% had one in any assay.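 The endpoint reported here, percent growth, reads 100 for growth as untreated, 0 for no net growth and -100 for all cells dead.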 Values without a mark were called inactive. The source made the active and inactive calls. How the source made its calls: active means growth percent below 10; inactive means the rest.

What all share (assay): NCI-60 one-dose screen, 48 h (100 = growth as untreated, 0 = no growth, -100 = all killed)
One assay has as its system SK-MEL-2 melanoma. The following applies: 10 µM unless noted.
In the next assay the test system is EKVX NSCLC. The following applies: 10 µM unless noted.
For a further assay, the system named is SN12C renal. The following applies: 10 µM unless noted.
In another assay the test system is UO-31 renal. The following applies: 10 µM unless noted.
A further assay deals with ACHN renal. The following applies: 10 µM unless noted.
The next assay concerns CAKI-1 renal. The following applies: 10 µM.
A further assay concerns A498 renal. The following applies: 10 µM unless noted.
The next assay concerns CCRF-CEM leukemia. The following applies: 10 µM unless noted.
Another assay deals with MOLT-4 leukemia. The following applies: 10 µM unless noted.
The next assay deals with SR leukemia. The following applies: 10 µM unless noted.
Another assay deals with RPMI-8226 leukemia. The following applies: 10 µM unless noted.
A further assay relates to OVCAR-8 ovarian. The following applies: 10 µM unless noted.
A further assay has as its system OVCAR-5 ovarian. The following applies: 10 µM unless noted.
In the next assay the test system is OVCAR-4 ovarian. The following applies: 10 µM unless noted.
In a further assay the test system is SK-OV-3 ovarian. The following applies: 10 µM unless noted.
The test system of the next assay is IGROV1 ovarian. The following applies: 10 µM unless noted.
A further assay deals with TK-10 renal. The following applies: 10 µM unless noted.
A further assay deals with OVCAR-3 ovarian. The following applies: 10 µM unless noted.
The next assay deals with HS 578T breast. The following applies: 10 µM unless noted.
The test system of the next assay is NCI/ADR-RES ovarian. The following applies: 10 µM unless noted.

On to `COc1ccc(-c2nn(-c3ccc(NC(=O)Nc4ccc(Cl)c(C(F)(F)F)c4)cc3)cc2-c2ccncc2)cc1Cl`, for which the growth in the assay with SK-MEL-2 melanoma is -43.4% (active); in the assay with EKVX NSCLC it was 11.1%; in the assay on SN12C renal it was 16.5%; in the assay with UO-31 renal it was 3.92% (active); with ACHN renal, 7.51% (active); with CAKI-1 renal, -18.8% (active). Also, the growth is -5.72% (active) in the assay with A498 renal; 6.6% (active) in the assay on CCRF-CEM leukemia; 8.53% (active) in the assay on MOLT-4 leukemia; -7.31% (active) in the assay with SR leukemia; -33.1% (active) in the assay on RPMI-8226 leukemia; 9.53% (active) in the assay on OVCAR-8 ovarian. Besides, the growth in the assay on OVCAR-5 ovarian was 14.5%; in the assay on OVCAR-4 ovarian, 45.1%; in the assay on SK-OV-3 ovarian it was 23.9%; in the assay with IGROV1 ovarian, 24.8%.
On to `COc1ccc(-c2nnc(SCC(=O)Nc3ccc(C(=O)/C=C/c4ccc(OC)c(OC)c4)cc3)o2)cc1`, for which the growth in the assay with SK-MEL-2 melanoma is 94.1%; in the assay with EKVX NSCLC, 90%; with SN12C renal it was 92.3%; in the assay with UO-31 renal, 73.8%; with TK-10 renal it was 95.9%; in the assay with A498 renal, 103%. For the same molecule, the growth was 68.1% in the assay on MOLT-4 leukemia; 60.1% with RPMI-8226 leukemia; 88.1% in the assay with OVCAR-8 ovarian; 124% in the assay with OVCAR-5 ovarian; 86.9% in the assay on OVCAR-4 ovarian; 84.6% with SK-OV-3 ovarian. For the same molecule, the growth with IGROV1 ovarian was 85.9%; in the assay on OVCAR-3 ovarian, 100%; in the assay on HS 578T breast it was 93.4%; with NCI/ADR-RES ovarian, 90.1%.
In the case of `CCCCOc1c(N)cccc1C(=O)OCCN(CC)CC`, the growth in the assay on SK-MEL-2 melanoma is 96.6%; with EKVX NSCLC, 104%; in the assay with SN12C renal, 95.7%; with UO-31 renal it was 80.8%; in the assay on TK-10 renal it was 81.8%; with CCRF-CEM leukemia it was 90.6%. Further, the growth is 60.2% in the assay on MOLT-4 leukemia; 83.9% in the assay on SR leukemia; 123% with RPMI-8226 leukemia; 92.8% in the assay with OVCAR-8 ovarian; 113% in the assay on OVCAR-5 ovarian; 107% in the assay on OVCAR-4 ovarian. The growth in the assay with SK-OV-3 ovarian is 108%; with IGROV1 ovarian, 104%; with OVCAR-3 ovarian, 101%; in the assay with HS 578T breast, 102%; with NCI/ADR-RES ovarian, 106%.
Consider `Cc1ccc2nc(-c3ccc(-n4on4-c4ccc(/C=C/c5ccc(-n6on6-c6ccc(-c7nc8ccc(C)cc8s7)cc6)cc5S(=O)(=O)O)c(S(=O)(=O)O)c4)cc3)sc2c1`, for which the growth in the assay with SK-MEL-2 melanoma was 112%; with EKVX NSCLC, 112%; in the assay on SN12C renal, 105%; in the assay with UO-31 renal, 90.4%; in the assay with ACHN renal it was 105%; in the assay with CAKI-1 renal, 106%. In addition, the growth in the assay with A498 renal was 112%; in the assay with CCRF-CEM leukemia, 100%; in the assay on MOLT-4 leukemia it was 93.9%; with SR leukemia it was 113%; in the assay on RPMI-8226 leukemia, 102%; in the assay on OVCAR-8 ovarian it was 116%. Further, the growth in the assay on OVCAR-5 ovarian was 105%; in the assay on OVCAR-4 ovarian it was 118%; in the assay with SK-OV-3 ovarian, 113%; in the assay with IGROV1 ovarian, 101%; in the assay on OVCAR-3 ovarian it was 107%; in the assay on HS 578T breast it was 116%. Moreover, in the assay on NCI/ADR-RES ovarian, the growth is 109%.
Consider `Cc1nc(N)nc(SCc2ccccc2)c1Br`, for which the growth in the assay on SK-MEL-2 melanoma is 89.9%; with EKVX NSCLC, 85.7%; in the assay with SN12C renal it was 91.6%; in the assay with UO-31 renal it was 54.7%; in the assay with TK-10 renal, 112%; with A498 renal, 63.4%. The growth with MOLT-4 leukemia is 63.7%; in the assay with SR leukemia, 74.4%; with RPMI-8226 leukemia it was 81.1%; in the assay with OVCAR-8 ovarian, 89.9%; in the assay on OVCAR-5 ovarian, 111%; in the assay with OVCAR-4 ovarian, 86.2%. The growth in the assay with IGROV1 ovarian was 82.7%; with OVCAR-3 ovarian, 107%; with HS 578T breast, 87.6%; in the assay with NCI/ADR-RES ovarian, 95.9%.
In the case of `COc1cc(Br)c(-c2nc(-c3ccccc3)c(-c3ccccc3)n2Cc2ccccc2)cc1OC`, the growth in the assay on SK-MEL-2 melanoma is 44.8%; with EKVX NSCLC, 47.9%; in the assay on SN12C renal it was 66.5%; in the assay on UO-31 renal, 30.4%; in the assay with TK-10 renal it was 62.3%; in the assay with CCRF-CEM leukemia, 54.3%. For the same molecule, the growth is 23.4% with MOLT-4 leukemia; 47.3% in the assay with SR leukemia; 40.8% with RPMI-8226 leukemia; 55% in the assay on OVCAR-8 ovarian; 77.1% in the assay with OVCAR-5 ovarian; 48.6% in the assay with OVCAR-4 ovarian. Besides, the growth in the assay with SK-OV-3 ovarian was 39.5%; with IGROV1 ovarian, 49.4%; in the assay on OVCAR-3 ovarian it was 68.6%; in the assay on HS 578T breast, 88.7%.
With `COc1cccc(-c2nc3sccn3c2-c2ccnc(NCCNC(=O)c3ccccc3)n2)c1`, the growth was 73.3% in the assay with SK-MEL-2 melanoma; 106% with EKVX NSCLC; 84.3% in the assay with SN12C renal; 53.8% in the assay on UO-31 renal; 65.8% in the assay on ACHN renal; 84.4% in the assay with CAKI-1 renal. In addition, the growth was 66.3% with A498 renal; 52.5% in the assay on CCRF-CEM leukemia; 53.4% in the assay with MOLT-4 leukemia; 79.8% in the assay with SR leukemia; 41.6% in the assay with RPMI-8226 leukemia; 62.5% in the assay with OVCAR-8 ovarian. Moreover, the growth was 99.1% in the assay on OVCAR-5 ovarian; 109% with OVCAR-4 ovarian; 88.5% with SK-OV-3 ovarian; 69.2% in the assay on IGROV1 ovarian; 89.1% with OVCAR-3 ovarian.
Turning to `O=C(O)c1ccc(-c2nn(-c3ccc(C(=O)O)cc3)cc2/C=N/Nc2c(F)c(F)cc(F)c2F)cc1`, the growth is 99.1% in the assay on SK-MEL-2 melanoma; 103% with EKVX NSCLC; 107% in the assay on SN12C renal; 92.4% in the assay with UO-31 renal; 98.1% with TK-10 renal; 97.9% in the assay with CCRF-CEM leukemia. Also, the growth in the assay on MOLT-4 leukemia was 92.8%; with SR leukemia it was 94%; with RPMI-8226 leukemia, 103%; in the assay on OVCAR-8 ovarian, 108%; in the assay on OVCAR-5 ovarian, 101%; with OVCAR-4 ovarian, 111%. The growth with SK-OV-3 ovarian was 97.9%; with IGROV1 ovarian, 108%; in the assay with OVCAR-3 ovarian, 104%; in the assay on HS 578T breast it was 112%; with NCI/ADR-RES ovarian, 105%.
